Source: PubChem
HT1080NT lethal = qHTS for induction of synthetic lethality in tumor cells producing 2HG: qHTS for the HT-1080-NT fibrosarcoma cell line | Potency, µM (titrated, usually from 46.1 µM), usual class: cytotoxic | AID 686970, 2013 | 360,000 tested, 1.6% active | HT-1080-NT fibrosarcoma viability, CellTiter-Glo ATP luminescence, 48 h;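 note: NT is the 2HG producing partner of a matched IDH1 knockdown line; nearly all actives have a fitted effect of over 55% in size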
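750 cells/well, RPMI + 5% FBS; 2 h settle, compound pin-transfer, 48 h at 37 degrees C. CellTiter-Glo 10 min RT, luminescence. Normalized to DMSO and media-only wells.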
ALOX12 inh = Primary qHTS assay for inhibitors of human arachidonate 12S-lipoxygenase (ALOX12): Round 2; purified 12hLO, xylenol orange hydroperoxide absorbance; Potency, µM (series often up to 108 µM), most hits filed as inhibitors; 580,000 tested, 1.1% active; Polyunsaturated fatty acid lipoxygenase ALOX12 (Homo sapiens), P18054; AID 1671190, 2021
Target sequence (P18054 whole entry, looked up): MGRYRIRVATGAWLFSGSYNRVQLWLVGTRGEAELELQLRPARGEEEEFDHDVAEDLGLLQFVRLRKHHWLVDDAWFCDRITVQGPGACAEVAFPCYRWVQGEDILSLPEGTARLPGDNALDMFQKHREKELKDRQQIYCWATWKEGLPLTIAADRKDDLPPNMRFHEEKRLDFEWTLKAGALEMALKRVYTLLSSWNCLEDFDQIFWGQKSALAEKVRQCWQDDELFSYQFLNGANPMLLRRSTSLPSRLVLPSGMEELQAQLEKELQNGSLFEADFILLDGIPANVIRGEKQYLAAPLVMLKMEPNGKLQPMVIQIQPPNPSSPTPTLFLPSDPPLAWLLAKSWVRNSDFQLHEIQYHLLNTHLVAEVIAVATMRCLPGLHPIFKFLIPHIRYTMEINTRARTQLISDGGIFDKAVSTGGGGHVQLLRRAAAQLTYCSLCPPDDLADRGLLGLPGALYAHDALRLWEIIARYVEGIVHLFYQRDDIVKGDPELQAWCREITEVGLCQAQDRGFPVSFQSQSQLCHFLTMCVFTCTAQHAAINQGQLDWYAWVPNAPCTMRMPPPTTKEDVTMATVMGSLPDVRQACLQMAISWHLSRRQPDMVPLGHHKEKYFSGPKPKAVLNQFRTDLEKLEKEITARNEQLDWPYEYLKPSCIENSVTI
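Purified human 12hLO at 150 nM in 25 mM Hepes, 0.01% Triton X-100, pH 7.0, preincubated 15 min at room temperature with compound. Reaction started with 40 uM arachidonic acid, 30 min at room temperature. Hydroperoxide measured by Fe-xylenol orange, 573/405 nm absorbance ratio.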
IL1B secr inh = qHTS for Inhibitors of Inflammasome Signaling: IL-1-beta AlphaLISA Primary Screen; THP-1 LPS/ATP IL-1B secretion, AlphaLISA, 16 h; stronger effect = lower value; activity change, % at 57.5 µM; 360,000 tested, 4.7% active; AID 743279, 2014; in the data active = activity change below about -50%; inconclusive = mostly about -30% to -49%
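Secreted IL-1B measured by AlphaLISA bead assay after 16 h compound exposure of THP-1 cells; compounds (final up to 57.5 uM) added 1 h before LPS (250 ng/mL) and ATP (1.25 mM) stimulation; lower signal means less secretion.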
TDP1 cell CPT = qHTS for Inhibitors of human tyrosyl-DNA phosphodiesterase 1 (TDP1): qHTS in cells in presence of CPT; Potency, µM (titrated, usually from 46.2 µM), hits mostly inhibitors; 420,000 tested, 12% active; chicken DT40 Tdp1-/-;hTDP1 cells + 20 nM CPT, ATP luminescence, 48 h; AID 686979, 2013; note: nearly all actives have a fitted effect of over 55% in size
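Chicken DT40 Tdp1-/- cells complemented with human TDP1, 400 cells/well, exposed to compounds plus 20 nM camptothecin for at least 48 h at 37 C; viability read as ATP content by CellTiter-Glo luminescence.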
TDP1 cell noCPT = qHTS for Inhibitors of human tyrosyl-DNA phosphodiesterase 1 (TDP1): qHTS in cells in absence of CPT; DT40 Tdp1-/- hTDP1 cells, no CPT, ATP luminescence, 48 h; Potency, µM (highest dose often 46.2 µM), hits mostly inhibitors; 420,000 tested, 15% active; note: nearly all actives have a fitted effect of over 55% in size
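Cells were dispensed at 400 per well, compounds added by pin tool, plates incubated ≥48 hr at 37 °C, then CellTiter-Glo added for 30 min at room temperature before luminescence reading. Line: DT40 Tdp1-/- complemented with hTDP1; camptothecin omitted.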
HT1080 IDH1KD tx = qHTS for induction of synthetic lethality in tumor cells producing 2HG: qHTS for the HT-1080-IDH1KD cell line | HT-1080 IDH1 knockdown viability, ATP luminescence, 48 h | Potency, µM (top dose mostly 46.1 µM), actives largely listed as cytotoxic | 360,000 tested, 2% active | AID 686971, 2013
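CellTiter-Glo luminescence after 48 h compound exposure at 37 degrees C of IDH1-knockdown HT-1080 cells in 5% FBS RPMI. %Activity scaled between DMSO wells and cell-free media wells, with curves fitted and assigned curve classes.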
A number is an active result. The sample as a whole holds a higher share of hits than the screen did. Unless noted, calls come from the whole dose curve; as a rule, active = well fitted curve in the direction sought with a large enough effect; inconclusive = small, poorly fitted or top-dose-only effect, or another doubt; inactive = no such curve, though single readings can be large; an effect the other way counts as inactive or inconclusive.

Results for CC(C)NC(=O)C(C#N)C(=O)c1cccc(NC(=O)NC2CC2)c1 (stereo unspecified) ?
ALOX12 inh: inactive

Results for Cc1ncoc1C(=O)N1C[C@@H](COc2ccccc2)[C@H](C(N)=O)C1 ?
ALOX12 inh: inactive

How did COc1ccccc1OCC(=O)N(Cc1nc(-c2ccccc2)no1)C1CCCCC1 do in these assays?
HT1080NT lethal: inactive; ALOX12 inh: inconclusive; IL1B secr inh: inactive; TDP1 cell CPT: 23µM; TDP1 cell noCPT: 21µM; HT1080 IDH1KD tx: inactive

What do the screens show for `O=S(=O)(NCC(c1ccco1)N1CCN(c2ccc(F)cc2)CC1)c1ccccc1` (stereo unspecified)?
ALOX12 inh: inactive; TDP1 cell CPT: inconclusive; TDP1 cell noCPT: 20.6µM

Results for CC1=NS(=O)(=O)N(C)C=C1C(=O)OCc1nc(Cc2ccc(C)cc2)no1 ?
ALOX12 inh: inactive

What do the screens show for `CCc1nc2cc(N3CCCC(C(=O)NC4CCCC4)C3)cnc2nc1CC` (stereo unspecified)?
ALOX12 inh: inactive

How did Cc1cccn2cc(CCNC(=O)Cc3cccs3)nc12 do in these assays?
HT1080NT lethal: inactive; ALOX12 inh: inactive; IL1B secr inh: -74; TDP1 cell CPT: inactive; TDP1 cell noCPT: inactive; HT1080 IDH1KD tx: inactive

How did O=C1NC(Cc2ccccc2)c2nc3ccc(Cl)cc3c(=O)n2-c2cc3ccccc3cc21 (stereo unspecified) do in these assays?
HT1080NT lethal: inactive; ALOX12 inh: inconclusive; IL1B secr inh: inactive; TDP1 cell CPT: inconclusive; TDP1 cell noCPT: 7.3µM; HT1080 IDH1KD tx: inconclusive

How did CCC1NC(=O)c2cc3ccccc3cc2-n2c1nc1cc(C)cc(C)c1c2=O (stereo unspecified) do in these assays?
HT1080NT lethal: inactive; ALOX12 inh: inactive; IL1B secr inh: inactive; TDP1 cell CPT: 18µM; TDP1 cell noCPT: 4.1µM; HT1080 IDH1KD tx: inactive

What do the screens show for `COc1ccccc1CN1CCC(Cc2ccccc2)CC1`?
ALOX12 inh: 0.562µM

How did CCOC(=O)c1nnn2c1nc(Nc1cccc(C(F)(F)F)c1)c1ccccc12 do in these assays?
HT1080NT lethal: inactive; ALOX12 inh: inactive; TDP1 cell CPT: 10µM; TDP1 cell noCPT: 5.8µM; HT1080 IDH1KD tx: inactive

Results for COc1ccc(OC)c(C(C)NC(=O)c2ccco2)c1 (stereo unspecified) ?
HT1080NT lethal: inconclusive; ALOX12 inh: inactive; IL1B secr inh: inactive; TDP1 cell CPT: 23µM; TDP1 cell noCPT: inconclusive; HT1080 IDH1KD tx: inactive

Results for Cc1cc(Br)cc(Cl)c1OCC(=O)Nc1cccc(N2CCCC2=O)c1 ?
ALOX12 inh: inactive

How did COC1CCC12CCN(C(=O)c1ccnn1C)CC2 (stereo unspecified) do in these assays?
ALOX12 inh: inactive

How did COC(=O)c1ccc(C)c(NC(=O)COc2ccc3c(C)cc(=O)oc3c2)c1 do in these assays?
ALOX12 inh: inactive

How did O=c1c2ccccc2nc(SCc2ccc(F)cc2Cl)n1CCCN1CCOCC1 do in these assays?
HT1080NT lethal: inactive; ALOX12 inh: inactive; IL1B secr inh: inactive; TDP1 cell CPT: inconclusive; TDP1 cell noCPT: 16µM; HT1080 IDH1KD tx: inactive

How did COc1ccc(OCc2cc(=O)[nH]c3ccccc23)cc1 do in these assays?
HT1080NT lethal: inactive; ALOX12 inh: inconclusive; IL1B secr inh: inactive; TDP1 cell CPT: inactive; TDP1 cell noCPT: inactive; HT1080 IDH1KD tx: inactive

Results for CCc1ccc(NC(=O)CSc2ccc(-c3sc(-c4ccccc4)nc3C)nn2)cc1 ?
ALOX12 inh: inactive; TDP1 cell CPT: inconclusive; TDP1 cell noCPT: 12µM

Results for Cc1ccc(C2CCN(C(=O)Nc3ccc(C)c(C)c3)C2)cc1 (stereo unspecified) ?
ALOX12 inh: inactive; TDP1 cell CPT: inconclusive; TDP1 cell noCPT: inconclusive

What do the screens show for `Cc1ccc(O)c(C(=O)OC(C)C(=O)Nc2ccc3c(c2)OCO3)c1` (stereo unspecified)?
ALOX12 inh: inactive

Results for CCN(CC)CCCNC(=O)C1c2ccccc2C(=O)N(C)C1c1ccc(OC)cc1 (stereo unspecified) ?
HT1080NT lethal: inactive; ALOX12 inh: inactive; IL1B secr inh: inactive; TDP1 cell CPT: inactive; TDP1 cell noCPT: 2.3µM; HT1080 IDH1KD tx: inconclusive

What do the screens show for `CCn1nc2cc(C(=O)NCc3cc(C(F)(F)F)cc(C(F)(F)F)c3)ccc2c1OC`?
HT1080NT lethal: inconclusive; ALOX12 inh: inactive; IL1B secr inh: -57; TDP1 cell CPT: inactive; TDP1 cell noCPT: inactive; HT1080 IDH1KD tx: inconclusive

What do the screens show for `COCC(=O)N1N=C(c2cccs2)CC1c1ccc2nccnc2c1` (stereo unspecified)?
ALOX12 inh: inactive

What do the screens show for `CCCCOc1cccc(C(=O)N(Cc2ccc(Br)o2)C2CCS(=O)(=O)C2)c1` (stereo unspecified)?
ALOX12 inh: inactive; TDP1 cell CPT: 18.4µM; TDP1 cell noCPT: 16.4µM

What do the screens show for `O=C(Cc1cn2ccsc2n1)Nc1ccc(S(=O)(=O)N2CCCCCC2)cc1`?
ALOX12 inh: inactive

Results for Cc1cc(C)nc(NC(N)=NC(C)c2ccccc2)n1 (stereo unspecified) ?
HT1080NT lethal: inconclusive; ALOX12 inh: inactive; IL1B secr inh: inconclusive; TDP1 cell CPT: inconclusive; TDP1 cell noCPT: 16µM; HT1080 IDH1KD tx: inactive

How did Cc1nnc2n1N=CC=C(C(C)(C)C)S2 do in these assays?
HT1080NT lethal: inactive; ALOX12 inh: inactive; IL1B secr inh: inactive; TDP1 cell CPT: inactive; TDP1 cell noCPT: inactive; HT1080 IDH1KD tx: inactive

What do the screens show for `COc1ccccc1C1C=C(c2ccc(C)cc2)Nc2nnnn21` (stereo unspecified)?
HT1080NT lethal: inactive; ALOX12 inh: inactive; IL1B secr inh: inconclusive; TDP1 cell CPT: 18.4µM; TDP1 cell noCPT: 20.6µM; HT1080 IDH1KD tx: inactive

Results for CCn1c(CNC(C)c2ccc(Cl)c(Cl)c2)nc2cc(S(=O)(=O)N3CCOCC3)ccc21 (stereo unspecified) ?
ALOX12 inh: inactive

What do the screens show for `Cc1ccc(CN(Cc2ccco2)C(=O)COc2ccccc2C)cc1`?
ALOX12 inh: inactive; TDP1 cell CPT: 21µM; TDP1 cell noCPT: 16µM

How did Cc1ccc2oc(-c3cccc(F)c3)cc(=O)c2c1 do in these assays?
ALOX12 inh: inactive
